Consider 15 molecules from PubChem BioAssay.

Active and inactive are the calls of the source. Unless noted, the rule behind the calls is not given here.

In test [1] the test system is Wnt5a (protein binding on small-molecule microarray). Nature of the test: small molecules binding Wnt5a protein – biophysical, small-molecule microarray, 635/667 nm fluorescence, primary screen (AID 1142).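 Note: fluorescence read at 667 nm with signal to noise per printed feature.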 Particulars: 635 nm fluorescence, higher = more signal.
A short description of test [2]: ATP-based viability of Huh7 replicon cells – cell-based, CellTiter-Glo luminescence, basal, 48 h, cytotoxicity control for HCV replication inhibitor project, primary screen (AID 1143).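 Note: Huh7 hepatoma cells carrying a hepatitis C replication reporter with no stimulus; test concentration not given here.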 Conditions: higher = more signal, called active from +8 up or from −8 down.
A short description of test [3]: Pseudomonas biofilm growth suppression – PAO1 strain, BacTiter-Glo luminescence, LB-PBS, primary screen (AID 1144). Conditions: P. aeruginosa PAO1 biofilm, 12 h, higher = more signal.
A short description of test [4]: basal CRE-LacZ reporter activity in PC12 – cell-based, unstimulated, primary screen (AID 1145). Particulars: no forskolin, luminescence, 4.5 h, higher = more signal, called active from +8 up or from −8 down.
Test [5] in a line: forskolin-driven CRE-LacZ activity in PC12 – cell-based, CRE-LacZ reporter, forskolin-stimulated, primary screen (AID 1146).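 Note: PC12 cells with 6xCRE LacZ reporter stimulated by forskolin 10 µM; beta-galactosidase reporter signal reflecting CREB driven transcription.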 Conditions: luminescence, 4.5 h, higher = more signal, called active from +8 up or from −8 down.
The target in test [6] is Streptavidin (Streptomyces avidinii) (UniProt P22629). Nature of the test: compounds binding control protein streptavidin – biophysical, small-molecule microarray, 635/667 nm fluorescence, artefact control for SMM compound annotation, primary screen (AID 1147).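 Note: signal reflects streptavidin binding to arrayed compounds as a control protein.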 Conditions: higher = more signal.
Test [7] can be described thus: probe aInhba binding on compound microarray – biochemical, small-molecule microarray, 635/667 nm fluorescence, primary screen (AID 1148).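 Note: score merges 667nm spot fluorescence with signal-to-noise for antibody binding to printed compounds.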 Conditions: higher = more signal.
Test [8] deals with Torsin-1A (Homo sapiens) (UniProt O14656). Nature of the test: TOR1A wild-type binding on microarray – cell lysate, small-molecule microarray, lysate, 635/667 nm, primary screen (AID 1149). Conditions: COS7 hTOR1A-WT lysate, 635 nm fluorescence, higher = more signal.
The target is the same in test [9]. Nature of the test: torsin A mutant lysate binding on microarrays – cell lysate, small-molecule microarray, COS7 lysate, 635/667 nm fluorescence, primary screen (AID 1150).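 Note: score pools 667 nm emission and signal to noise measuring lysate protein binding.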 Conditions: COS7 hTOR1A mutant lysate, 635 nm fluorescence, higher = more signal.
In test [10] the test system is Sonic hedgehog protein (Shh). The experiment in a line: Sonic hedgehog microarray binding compounds – biochemical, small-molecule microarray, 635/667 nm fluorescence, primary screen (AID 1151).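 Note: Shh protein binding to compounds spotted on small-molecule microarray slides; score combines spot fluorescence intensity with signal-to-noise across triplicate slides.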 Conditions: 635 nm fluorescence, higher = more signal.

Sequence of Streptavidin (Streptomyces avidinii) (P22629 whole entry, looked up): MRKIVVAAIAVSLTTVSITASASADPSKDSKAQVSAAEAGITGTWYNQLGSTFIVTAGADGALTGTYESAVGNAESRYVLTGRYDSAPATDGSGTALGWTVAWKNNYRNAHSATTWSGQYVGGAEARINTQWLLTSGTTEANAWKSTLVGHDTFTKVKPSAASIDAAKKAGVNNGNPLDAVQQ
Sequence of Torsin-1A (Homo sapiens) (O14656 whole entry, looked up): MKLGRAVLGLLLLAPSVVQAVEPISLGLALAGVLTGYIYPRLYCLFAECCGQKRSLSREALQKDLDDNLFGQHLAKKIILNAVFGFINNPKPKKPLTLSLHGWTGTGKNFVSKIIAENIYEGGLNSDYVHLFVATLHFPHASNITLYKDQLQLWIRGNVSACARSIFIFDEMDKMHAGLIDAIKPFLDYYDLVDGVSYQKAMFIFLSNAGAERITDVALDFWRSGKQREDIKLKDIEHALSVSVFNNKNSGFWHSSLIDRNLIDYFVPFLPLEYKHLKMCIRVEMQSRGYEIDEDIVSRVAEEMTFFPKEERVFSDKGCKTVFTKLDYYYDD

Take `[N-]=[N+]=NCc1ccccc1C[C@]1(C(N)=O)N=C(c2ccc(OCCCO)cc2)O[C@H]1c1ccccc1N=[N+]=[N-]`: the composite z-score was 0.451 in test [1]; 0.978 in [6]; 0.0906 in test [7]; 0.0331 in test [8]; 0.652 in test [9]; -0.413 in test [10]. Besides, the z-score in test [2] is -1.84 (inactive); in test [3], -0.43 (inactive); in test [4] it was -0.254 (inactive); in test [5], 0.248 (inactive).

In the case of `CCCNC(=O)[C@@]1(C)c2ccccc2C(=O)N(C(C)C)[C@H]1c1ccc(CO)cc1`, the composite z-score is 0.182 in [1]; -0.586 in test [6]; -0.0791 in test [7]; 0.398 in test [8]; -0.435 in [9]; -0.946 in test [10]. Moreover, the z-score in test [2] was -4.29 (inactive); in [3], -0.744 (inactive); in [4] it was 0.0279 (inactive); in test [5], 0.155 (inactive).

In the case of `Cc1ccc(S[C@]2(C(=O)NCCN3CCOCC3)CC(=O)N(C3CCCCC3)[C@@H]2c2ccc(CO)cc2)cc1`, the composite z-score in test [1] is -0.0482; in test [6] it was 0.893; in test [7], 0.0422; in [8] it was 0.18; in [9], 0.783; in [10], 0.318. For the same molecule, the z-score in test [2] is -0.0065 (inactive); in test [3] it was 0.314 (inactive); in test [4] it was 0.802 (inactive); in [5] it was 0.893 (inactive).

As to `COC(=O)[C@@]1(Cc2ccc(OC)cc2)[C@H]2c3cc(C(=O)N(C)C)n(CCSCCO)c3C[C@H]2CN1C(=O)c1ccccc1`, the composite z-score is 0.706 in test [1]; 0.872 in test [6]; 0.351 in test [7]; -0.101 in test [8]; 0.199 in test [9]; -0.824 in [10]. Also, the z-score in test [2] was -2.19 (inactive); in test [3], 0.565 (inactive); in test [4] it was -0.954 (inactive); in test [5] it was 0.325 (inactive).

In the case of `C=C(CCCC)/C(=C/C[C@@H](OC(=O)c1ccncc1)c1ccc(CO)o1)c1cc(C(=O)OC)ccc1OC`, the composite z-score was 0.079 in test [1]; 0.707 in test [6]; 0.027 in test [7]; 0.394 in test [8]; 1.23 in test [9]; 1.97 in test [10]. Further, the z-score in [2] is -0.605 (inactive); in test [3] it was 0.363 (inactive); in test [4] it was 6.18 (inactive); in test [5], 4.24 (inactive).

In the case of `CN1C(=O)C2C=CC(C(O)c3ccccc3)N(NC(=O)OC(C)(C)C)C2C1=O` (stereo not given), the composite z-score in test [1] was 0.126; in test [6], 0.134; in test [7], -0.128; in [8], -0.365; in test [9] it was 0.0838; in test [10], -0.582. The z-score was 0.413 (inactive) in [2], 0.316 (inactive) in test [3], 0.443 (inactive) in test [4] and 0.955 (inactive) in [5].

In the case of `COc1ccc([Si](C)(C)[C@H]2[C@H](CC(=O)N3CCC[C@H]3CO)O[C@@]3(C(=O)N(Cc4cccc(N5CCC5=O)c4)c4ccccc43)[C@@H]2C)cc1`, the composite z-score in test [1] is 0.749; in [6] it was 0.0783; in test [7] it was -0.0132; in test [8] it was 0.633; in test [9] it was 0.594; in test [10] it was 1.49. Moreover, the z-score in [2] is -3.02 (inactive); in test [3] it was 0.596 (inactive); in [4], 1.66 (inactive); in test [5] it was -1.2 (inactive).

Consider `CN1C(=O)C2C(C1=O)C1C=C(c3ccc(CO)cc3)C2C(C2CC2)N1Cc1cc2c(cc1Br)OCO2` (stereo not given), for which the composite z-score is 0.164 in [1]; 1.75 in [6]; 0.138 in [7]; 1.16 in test [8]; 1.65 in test [9]; 0.796 in test [10]. The z-score in test [2] is -5.17 (inactive); in test [3], -0.401 (inactive); in [4], 0.622 (inactive); in [5], -1.62 (inactive).

For the molecule `COC(=O)[C@@]1(Cc2ccc(F)cc2)[C@H]2c3cc(C(=O)N4CCCC4)n(Cc4ccc(Cl)c(C(F)(F)F)c4)c3C[C@H]2CN1C(=O)c1ccccc1`, the composite z-score is 1.99 in test [1]; 2.28 in test [6]; 1.35 in test [7]; 0.0817 in test [8]; 0.51 in test [9]; -0.239 in test [10]. The z-score in test [2] is -2.95 (inactive); in [3], 0.678 (inactive); in test [4], 0.204 (inactive); in test [5] it was 1.49 (inactive).

Consider `Cc1ccc(C(C)CC(O)C2C=CC3C(=O)NC(=O)C3N2Nc2ccccn2)o1` (stereo not given), for which the composite z-score in test [1] was -0.0405; in [6], -0.585; in [7], 0.0797; in test [8], 0.81; in test [9], 0.282; in [10], 0.452. Moreover, the z-score in test [2] was 1.2 (inactive); in test [3] it was -1.31 (inactive); in test [4], -0.712 (inactive); in test [5] it was -0.364 (inactive).

As for `CC[C@@H]1C=C(C(=O)O)[C@H](c2ccc(C(C)C)cc2)N1S(=O)(=O)c1ccc(C)cc1`, the composite z-score stood at 0.764 in test [1]; 0.939 in test [6]; 0.432 in test [7]; 0.145 in [8]; 1.22 in [9]; 0.34 in [10]. In addition, the z-score was -0.822 (inactive) in test [2], 0.448 (inactive) in test [3], -0.0137 (inactive) in [4] and -0.0578 (inactive) in test [5].

For the molecule `CCCC[C@@H]1C[C@H]1[C@@H](NC(=O)c1ccccc1)c1ccccc1`, the composite z-score was 0.209 in test [1]; 0.0499 in test [6]; 0.401 in test [7]; -0.477 in test [8]; -0.0734 in test [9]; -0.412 in test [10]. The z-score in [2] is -0.877 (inactive); in test [3], 0.727 (inactive); in [4], 0.0041 (inactive); in [5] it was 0.79 (inactive).

For the molecule `COc1ccc([Si](C)(C)[C@@H]2[C@@H](CCn3cc([C@H](O)c4ccccc4)nn3)O[C@]3(C(=O)N(C)c4ccccc43)[C@H]2C)cc1`, the composite z-score in test [1] was 0.0302; in [6], -0.0794; in [7], -0.0465; in [8] it was -0.507; in test [9], -0.0593; in [10] it was -0.103. The z-score is -3.85 (inactive) in [2], 0.317 (inactive) in test [3], 1.72 (inactive) in test [4] and -1.26 (inactive) in test [5].

`COc1ccc([Si](C)(C)[C@H]2[C@H](CC(=O)N3CCC[C@H]3CO)O[C@@]3(C(=O)N(c4ccccc4)c4ccccc43)[C@@H]2C)cc1`: the composite z-score in test [1] was -0.154; in test [6], -0.124; in [7], -0.154; in test [8], 0.656; in test [9] it was 0.0932; in [10] it was 1.23. Besides, the z-score is -3.6 (inactive) in test [2], 0.355 (inactive) in [3], -0.636 (inactive) in [4] and -0.38 (inactive) in test [5].

Consider `O=C(NCC(O)CO)[C@@]1(Cc2ccccc2)COC(c2ccc(OCCCO)cc2)=N1` (stereo not given in full), for which the composite z-score is 0.0149 in test [1]; -0.131 in [6]; 0.124 in test [7]; -0.0598 in [8]; 0.0184 in test [9]; -0.342 in [10]. For the same molecule, the z-score was -0.0858 (inactive) in [2], 0.741 (inactive) in test [3], 0.895 (inactive) in [4] and -0.18 (inactive) in test [5].
